For 20 compounds, inhibition results are on record in PubChem BioAssay AID687016 (The Scripps Research Institute Molecular Screening Center, 2013).

The whole screen tested about 370,000 compounds, of which about 2,800 (0.76%) were called active. Rule as the data show it: active = inhibition above about 21%; inactive = the rest. The sample as a whole holds a higher share of actives than the screen did.

In this assay the target is E3 ubiquitin-protein ligase UHRF1 (Homo sapiens) (UniProt Q96T88). The assay can be described thus: UHRF1 methylated DNA binding inhibitors, primary screen, counter-screen for MBD2 inhibitor project, biochemical, TR-FRET, human UHRF1, single concentration (AID 687016).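 Also: UHRF1 SRA domain binding a hemimethylated CpG hairpin DNA probe; 0% = median of test compound wells and 100% = reference inhibitor.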 Particulars: UHRF1 binding to methylated oligo, at 4.4 µM, stronger effect = higher value. In general terms: A counterscreen serves to expose hits that act by an unwanted route or on another target.
Sequence of E3 ubiquitin-protein ligase UHRF1 (Homo sapiens) (Q96T88 whole entry, looked up, the tested form may be a part): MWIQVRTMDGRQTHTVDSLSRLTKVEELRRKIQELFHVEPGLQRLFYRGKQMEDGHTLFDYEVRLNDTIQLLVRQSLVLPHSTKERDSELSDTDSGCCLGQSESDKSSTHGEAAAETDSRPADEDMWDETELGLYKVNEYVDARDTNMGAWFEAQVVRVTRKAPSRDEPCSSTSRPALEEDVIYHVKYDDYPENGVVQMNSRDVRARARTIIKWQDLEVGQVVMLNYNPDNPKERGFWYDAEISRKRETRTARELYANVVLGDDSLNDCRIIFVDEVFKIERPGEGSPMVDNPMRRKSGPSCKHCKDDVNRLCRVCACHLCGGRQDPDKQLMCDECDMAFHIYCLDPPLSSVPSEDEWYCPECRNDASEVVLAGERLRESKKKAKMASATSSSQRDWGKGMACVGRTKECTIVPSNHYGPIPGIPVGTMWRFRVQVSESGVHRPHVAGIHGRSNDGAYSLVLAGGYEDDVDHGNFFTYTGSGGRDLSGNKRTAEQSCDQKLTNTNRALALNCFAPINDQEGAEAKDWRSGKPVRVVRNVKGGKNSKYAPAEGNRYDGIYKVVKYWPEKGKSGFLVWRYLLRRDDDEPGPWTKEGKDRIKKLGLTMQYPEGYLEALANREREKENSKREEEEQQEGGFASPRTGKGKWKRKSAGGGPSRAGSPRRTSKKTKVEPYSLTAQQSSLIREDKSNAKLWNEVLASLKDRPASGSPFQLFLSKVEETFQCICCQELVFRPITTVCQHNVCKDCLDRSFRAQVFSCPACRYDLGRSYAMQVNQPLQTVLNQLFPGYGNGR
Consider `O=c1c2ccccc2nc(-c2ccc(Cl)cc2Cl)n1-c1ccncc1`, for which the inhibition is -0.96% (inactive).
Turning to `COc1ccc(N2C(=O)/C(=C/c3ccco3)C(=O)NC2=S)cc1`, the inhibition is 68.7% (active).
In the case of `CO[C@H]([C@H](C)/C=C/N(C)C=O)[C@@H](C)C(=O)CC[C@H](C)[C@H](O)[C@H](C)[C@H]1OC(=O)/C=C/C(C)=C/[C@H](O)[C@H](OC)C[C@@H]2C=CC[C@@H](C[C@H](OC)[C@@]3(CO3)[C@@H](OC)C[C@@H](OC)[C@@H]1C)O2` it was -2.95% (inactive); in that of `Cc1ccnc(-n2c(C)cc(/C=C3\C(=O)NC(=S)N(C)C3=O)c2C)c1`, 1.95% (inactive).
With `CC(=O)Nc1ccccc1C(=O)OCC(=O)c1cccc2ccccc12`, the inhibition was 0.36% (inactive).
In the case of `CCOC(=O)C(O)(c1ccc(N=Cc2ccccc2O)c(C)c1)C(F)(F)F` (stereo not given) it was -1.83% (inactive); in that of `O=C1C2CCN(CC2)C1(CO)CO`, 0.15% (inactive).
As for `NC(=O)Cn1cc(C(=O)c2ccccc2F)c2ccccc21`, the figure is -1.97% (inactive); as for `CN(C)CCCN=Cc1c(O)n(Cc2ccco2)c(=O)[nH]c1=O`, 0.23% (inactive); as for `O=C1NC(=O)N(Cc2ccco2)C(=O)/C1=C\c1ccc(-c2ccc(F)cc2)o1`, 81.8% (active).
Regarding `Cc1cc(/C=C2/C(=O)NC(=O)N(Cc3ccco3)C2=O)c(C)n1-c1ccc(C(=O)O)cc1`, the inhibition was 78.5% (active).
In the case of `COP(=O)(Sc1ccccc1)C(Cc1ccccc1)NC(=O)OCc1ccccc1` (stereo not given) it was -3.61% (inactive); in that of `CC(=CCOc1ccc2ccc(=O)oc2c1)C1=CC(=O)C(C)(C)O1`, 0.79% (inactive).
As for `S=C(NCCc1ccccc1)N1Cc2cc(N3CCOCC3)ccc2-n2nncc2C1`, the figure is -3.2% (inactive); as for `Cn1cc(C(=O)OCC(=O)N2CCCC2)c2ccccc21`, 73.7% (active); as for `CCOC(=O)[C@]12Cc3ccccc3[C@H]1N(C1CCCCC1)C(=O)c1cc(OC)ccc12`, -1.33% (inactive).
In the case of `CC(C)c1ccc(OCC(=O)N2CCCN(C)CC2)cc1` it was -1.28% (inactive).
On to `Cc1cc(C=C2C(=O)NC(=O)NC2=O)c(C)n1-c1ccncc1`, for which the inhibition was -7.92% (inactive).
In the case of `Cc1ccccc1CCC[C@@H](CC1CCCCC1)CN(C)C(=O)Oc1ccccc1` it was -0.75% (inactive).
In the case of `CC(C)CN1CCN(Cc2ccccc2C(F)(F)F)CC1CCO` (stereo not given) it was -2.88% (inactive).

The inhibition is the relative decrease from the control value, in per cent.
